An excerpt weighted towards active compounds, which were near 3.3% of everything screened.
LmPK inhibitor = qHTS Assay for Inhibitors of Leishmania Mexicana Pyruvate Kinase (LmPK); purified LmPK, Kinase-Glo ATP luminescence, 1 h; Q27686; Potency, µM (highest dose often 57.5 µM), hits mostly inhibitors; 290,000 compounds, 0.37% hits
Target sequence (Q27686 whole entry, looked up): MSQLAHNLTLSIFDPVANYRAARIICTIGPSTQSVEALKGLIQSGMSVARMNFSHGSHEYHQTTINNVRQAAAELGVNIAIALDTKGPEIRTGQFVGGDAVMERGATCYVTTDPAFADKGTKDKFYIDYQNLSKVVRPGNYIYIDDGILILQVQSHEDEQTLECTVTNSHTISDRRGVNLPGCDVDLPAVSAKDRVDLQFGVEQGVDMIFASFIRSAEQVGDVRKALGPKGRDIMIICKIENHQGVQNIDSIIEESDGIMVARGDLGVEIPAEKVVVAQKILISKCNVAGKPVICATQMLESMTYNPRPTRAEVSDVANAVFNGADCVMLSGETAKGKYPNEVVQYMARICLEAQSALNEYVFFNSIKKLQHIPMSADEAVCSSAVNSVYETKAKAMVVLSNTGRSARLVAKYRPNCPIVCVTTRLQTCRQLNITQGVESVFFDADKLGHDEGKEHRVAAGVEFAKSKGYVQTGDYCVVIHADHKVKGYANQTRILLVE
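Purified LmPK (0.1 nM) with 0.5 mM PEP and 0.1 mM ADP in imidazole buffer pH 7.2 with MgCl2/KCl, 1 h at room temperature. ATP formed was read by luciferase luminescence and normalized to no-enzyme and uninhibited controls.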
Giardia FBPA inh-1 = qHTS Assay for Inhibitors of Fructose-1,6-bisphosphate Aldolase from Giardia Lamblia; A8B2U2; purified Giardia FBPA; 290,000 compounds, 0.71% hits; Potency, µM (doses to about 59.6 µM), most hits filed as inhibitors; further: nearly all actives have a fitted effect of over 55% in size
Target sequence (A8B2U2 whole entry, looked up): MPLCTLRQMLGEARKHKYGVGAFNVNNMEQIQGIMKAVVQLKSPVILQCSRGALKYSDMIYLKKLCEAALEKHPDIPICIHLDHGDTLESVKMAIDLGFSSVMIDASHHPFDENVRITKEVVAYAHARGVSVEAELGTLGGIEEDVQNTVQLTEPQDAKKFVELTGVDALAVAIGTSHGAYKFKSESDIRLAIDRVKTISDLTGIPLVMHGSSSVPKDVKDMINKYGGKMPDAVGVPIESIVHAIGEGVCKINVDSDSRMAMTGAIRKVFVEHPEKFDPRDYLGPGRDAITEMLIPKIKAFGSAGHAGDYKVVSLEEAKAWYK
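40 nM FBPA preincubated 10 min at RT with compound (up to 57.5 uM final), then substrate plus GAPDH/TPI/NAD/arsenate coupling and diaphorase/resazurin added. Fluorescence read after 20 min at RT, 525/598 nm.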
Tb PYK inh = qHTS of Trypanosoma Brucei Inhibitors; TbPYK enzyme, Kinase-Glo Plus ATP luminescence, 45 min; Potency, µM (highest dose often 76.8 µM), usual class: inhibitors; AID 624173, 2012; 410,000 compounds, 0.12% hits; further: nearly all actives have a fitted effect of over 50% in size
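ADP (130 uM final) triggers the TbPYK reaction after compound addition; incubation is 45 min at room temperature. Kinase-Glo Plus is then added and luminescence imaged. Normalized data are fitted to concentration-effect curves.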
RE007 growth inh = qHTS Assay for Inhibitors of the HIV-1 protein Vpr | AID 651644, 2012 | Potency, µM (highest dose often 92.2 µM), most hits filed as inhibitors | 360,000 compounds, 0.21% hits | S. pombe RE007 Vpr strain, BacTiter-Glo ATP luminescence, 24 h; active means well fitted falling curve with a large enough effect; inconclusive means small, poorly fitted or top-dose-only effect; inactive means no such curve, though single readings can be large or run the other way; further: nearly all actives have a fitted effect of over 50% in size
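Fission yeast strain RE007, carrying one chromosomally integrated HIV-1 vpr copy, was seeded at OD 0.01 in PMG+AL medium with 23 nL pinned compound. After 24 h at 30 °C and 99% humidity, viability was read by BacTiter-Glo luminescence.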
Sm TGR inh = qHTS Assay for the Inhibitors of Schistosoma Mansoni Peroxiredoxins. purified TGR, DTNB reduction, TNB absorbance 405 nm. Potency, µM (highest dose often 114 µM), usual class: inhibitors. 360,000 compounds, 3% hits; further: nearly all actives have a fitted effect of over 60% in size
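First, TGR (20 nM dispensed) and NADPH were mixed with compound. Second, a 15 min room-temperature incubation followed. Third, further NADPH and then DTNB were added to start the reaction. Finally, TNB absorbance was monitored kinetically.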
Giardia growth = qHTS Assay for Inhibitors of Fructose-1,6-bisphosphate Aldolase from Giardia Lamblia: Giardia lamblia growth inhibition. 1,500 compounds, 5% hits. shares compounds with Giardia FBPA inh-1. Giardia lamblia trophozoite growth inhibition. Potency, µM (doses to about 57.5 µM), actives largely listed as inhibitors;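 further: trophozoites exposed to compound for 48 h at 37 °C; nearly all actives have a fitted effect of over 70% in size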
Mammalian tox = qHTS Assay for Inhibitors of Fructose-1,6-bisphosphate Aldolase from Giardia Lamblia: Mammalian cellular toxicity; mammalian cell viability counter-screen, qHTS; AID 2786, 2010; Potency, µM (highest dose often 57.5 µM), hits mostly inhibitors; shares compounds with Giardia FBPA inh-1; 1,500 compounds, 4% hits;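 further: Chinese hamster ovary cells used as mammalian cytotoxicity surrogate; viability measured as cellular ATP by luminescence; compound exposure lasted 48 h before reading; nearly all actives have a fitted effect of over 60% in size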
Giardia FBPA inh-2 = qHTS Assay for Inhibitors of Fructose-1,6-bisphosphate Aldolase from Giardia Lamblia: Primary screen confirmation | shares compounds with Giardia FBPA inh-1 | purified Giardia aldolase enzyme activity, qHTS | Potency, µM (top dose mostly 57.5 µM), most hits filed as inhibitors | 1,500 compounds, 5% hits; further: nearly all actives have a fitted effect of over 45% in size
Rabbit aldolase = qHTS Assay for Inhibitors of Fructose-1,6-bisphosphate Aldolase from Giardia Lamblia: Rabbit FBPA Selectivity; Potency, µM (highest dose often 57.5 µM), most hits filed as inhibitors; Rabbit muscle FBPA enzyme inhibition, selectivity counter-screen; shares compounds with Giardia FBPA inh-1; 1,500 compounds, 4% hits; AID 2794, 2010; further: nearly all actives have a fitted effect of over 60% in size
GAPDH counter = qHTS Assay for Inhibitors of Fructose-1,6-bisphosphate Aldolase from Giardia Lamblia: Coupling assay counterscreen confirmation; Potency, µM (doses to about 57.5 µM), most hits filed as inhibitors; shares compounds with Giardia FBPA inh-1; AID 2795, 2010; 1,500 compounds, 6% hits; GAPDH coupling enzyme counterscreen, biochemical, qHTS; further: nearly all actives have a fitted effect of over 55% in size
Each line names hits and unclear results; the compound was inactive in the other large screens (follow-up assays come after a bar, where shown); [ ] = remark or other dose. Unless noted, the call rests on the fitted dose curve; in most records, active means well fitted curve in the direction sought with a large enough effect; inconclusive means small, poorly fitted or top-dose-only effect, or another doubt; inactive means no such curve, though single readings can be large; an effect the other way counts as inactive or inconclusive.

O=C1C(CCCNC(=S)NCc2ccccc2)NC(=S)N1Cc1ccccc1 (configuration not stated)	none
COc1ccccc1C1C2C(=O)N(c3ccccc3)C(=O)C2ON1c1ccccc1 (configuration not stated)	none
Cc1cccc(OCC(=O)NCC(=O)n2nc(C)cc2C)c1	none
COc1cc2cc(CN(CCc3ccccc3C)C(=S)NCCCN(C)C)c(=O)[nH]c2cc1OC	none
O=C(O)CC1S/C(=N/N=C/c2ccccn2)NC1=O (configuration not stated)	Giardia FBPA inh-1 18µM | Giardia growth inactive | Mammalian tox inactive | Giardia FBPA inh-2 inactive | Rabbit aldolase inactive | GAPDH counter inactive
COC(=O)C1=C(c2c(C)noc2C)C[C@@H]2CC[C@H]1N2C(=O)NC1CC1	none (no result: LmPK inhibitor, Giardia FBPA inh-1)
O=C(NNC(=O)c1ccc(Cl)cc1Cl)c1cnccn1	Giardia FBPA inh-1 19.9µM | Giardia growth 8.91µM | Mammalian tox inactive | Giardia FBPA inh-2 inactive | Rabbit aldolase inactive | GAPDH counter inactive
CCCc1nc2sc3c(c2c(=O)n1NC(=O)CCC(=O)OC)CCCC3	none
CCSc1ncnc2sc3c(c12)CCC3	none
O=C(Nc1nc(-c2ccccn2)cs1)c1ccco1	Giardia FBPA inh-1 15.8µM, RE007 growth inh inconclusive, Sm TGR inh 31.6µM | Giardia growth inconclusive | Mammalian tox 39.8µM | Giardia FBPA inh-2 inactive | Rabbit aldolase inactive | GAPDH counter inactive
CC(=O)ON1C(C)(C)Cc2noc(N)c2C1(C)C	none
CCN1C(=O)/C(=C\c2ccc(-c3cccc(C(=O)OC)c3)o2)SC1=Nc1ccc(C(=O)O)cc1	none (no result: Tb PYK inh, RE007 growth inh)
COc1ccc2c(Cl)c(C(=O)N/N=C/c3c(C)[nH]c4ccccc34)sc2c1	none
CCN(CC)C(=O)CSc1n[nH]c(=S)n1N	Giardia FBPA inh-1 7.06µM | Giardia growth inactive | Mammalian tox inactive | Giardia FBPA inh-2 inactive | Rabbit aldolase inactive | GAPDH counter inactive
Nc1ccc2oc(-c3cccs3)nc2c1	none
c1ccc2c3c(cc(N4CCOCC4)c2c1)OC1(N2CCOCC2)CCCCC1O3 (configuration not stated)	Giardia FBPA inh-1 0.561µM, Sm TGR inh inconclusive | Giardia growth inconclusive | Mammalian tox inactive | Giardia FBPA inh-2 7.08µM | Rabbit aldolase inconclusive | GAPDH counter 25.1µM
O=C(Cc1c(F)cccc1Cl)NNC(=S)Nc1ccc(S(=O)(=O)Nc2ncccn2)cc1	Giardia FBPA inh-1 14µM | Giardia growth inactive[10.4 µM] | Mammalian tox inactive | Giardia FBPA inh-2 inactive | Rabbit aldolase inactive | GAPDH counter inactive
O=C(NNC(=S)NCC1CCCO1)c1cccc(S(=O)(=O)N2CCOCC2)c1 (configuration not stated)	none
CC(C)C(C(=O)NCC1CCCO1)N(CC1CCCO1)C(=O)CNS(=O)(=O)c1ccccc1 (configuration not stated)	none
NN1C(=O)/C(=C2/Sc3ccccc3N2CCCS(=O)(=O)O)SC1=S	Giardia FBPA inh-1 18µM | Giardia growth inactive[10.4 µM] | Mammalian tox inactive | Giardia FBPA inh-2 inactive | Rabbit aldolase inactive | GAPDH counter inactive
COc1ccccc1CC(=O)N(Cc1ccccc1)c1cccc(C)c1	none
O=C(NC(=S)NNC(=O)c1ccccc1O)c1ccccc1	Giardia FBPA inh-1 inconclusive | Giardia growth inconclusive | Mammalian tox inactive | Giardia FBPA inh-2 inactive | Rabbit aldolase inactive | GAPDH counter inactive
CC(C)(C)c1[nH]nc2c1C(c1ccc(OC(=O)c3ccco3)cc1)C(C#N)=C(N)O2 (configuration not stated)	none
COc1ccc(CCn2c(NN=C(C)C)nc3c2c(=O)[nH]c(=O)n3C)cc1	Giardia FBPA inh-1 2.8µM | Giardia growth inactive | Mammalian tox inactive | Giardia FBPA inh-2 13µM | Rabbit aldolase inconclusive | GAPDH counter 14µM
Cc1cc(C)cc(N2C(=O)NC(=O)/C(=C\C=C\c3ccco3)C2=O)c1	Sm TGR inh inconclusive
Cc1ccnc2nc(C(=O)Nc3nc(-c4ccccn4)cs3)nn12	Giardia FBPA inh-1 15.8µM | Giardia growth inconclusive | Mammalian tox inactive | Giardia FBPA inh-2 inactive | Rabbit aldolase inactive | GAPDH counter inactive
Cc1cc(C)nc(N2N=C(c3ccccc3)CC2=O)n1	none
CC(=O)c1ccc(NC(=S)NC(=O)c2c(Cl)c(C)nn2C)cc1	Giardia FBPA inh-1 6.29µM | Giardia growth inconclusive | Mammalian tox inactive | Giardia FBPA inh-2 inactive | Rabbit aldolase inactive | GAPDH counter inactive
COC(=O)Cn1nnc(-c2cccc(OC)c2)n1	none
N#Cc1cccc(N=c2ssnc2Cl)c1	Giardia FBPA inh-1 19.9µM, Tb PYK inh 17.8µM | Giardia growth inconclusive | Mammalian tox inactive | Giardia FBPA inh-2 inactive | Rabbit aldolase inconclusive | GAPDH counter inactive
Cc1ccccc1C(=O)NNC(=S)NC(=O)c1ccccc1	Giardia FBPA inh-1 inconclusive, RE007 growth inh inconclusive | Giardia growth inactive | Mammalian tox inactive | Giardia FBPA inh-2 inactive | Rabbit aldolase inactive | GAPDH counter inactive
O=[N+]([O-])c1ccc(O)c(/C=N/NC2=NS(=O)(=O)c3ccccc32)c1	Giardia FBPA inh-1 8.9µM | Giardia growth inactive | Mammalian tox inactive | Giardia FBPA inh-2 inconclusive | Rabbit aldolase inactive | GAPDH counter inactive
COc1ccc([N+](=O)[O-])c(OC)c1C(=O)NC(=O)Nc1nc(C)cc(C)n1	none
O=C(c1ccco1)N1CCN(Cc2cccc3ccccc23)CC1	Giardia FBPA inh-1 16µM | Giardia growth inconclusive | Mammalian tox inactive | Giardia FBPA inh-2 inactive | Rabbit aldolase inactive | GAPDH counter inactive
